# Laboratory results from PubChem BioAssay (EPA / NIEHS).
# Inconclusive results are not listed. Activity calls are given as the source filed them. How the source made its calls, unless noted: active means hit-call score of the fitted dose curve at least 0.9, where 1 is the maximum; inconclusive means response in the unintended direction; inactive means score below 0.9.
# How the values were obtained:
# [1] = ATG_TCF_b_cat_CIS: Attagene CIS-FACTORIAL HepG2 Assay for human T-Cell-Factor with beta-catenin (TCF/b-cat) (AID 2282965; active means hit-call score of the fitted dose curve at least 0.9, where 1 is the maximum; inactive means score below 0.9); details: HepG2 TCF/beta-catenin cis-reporter transcription, actives raise or lower the signal
# Outline: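 HepG2, transient MRTU transfection, cis-element-driven reporters (endogenous TFs). 24 h compound exposure. Readout: reporter mRNA by RT-PCR + 6-FAM primer extension, HpaI digest, capillary electrophoresis. Gain/loss fit vs DMSO baseline.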
# [2] = ATG_TGFb_CIS: Attagene CIS-FACTORIAL HepG2 Assay for human Transforming Growth Factor (TGF) (AID 2282967; active means hit-call score of the fitted dose curve at least 0.9, where 1 is the maximum; inactive means score below 0.9); details: HepG2 Attagene CIS TGFb reporter, mRNA transcription; actives raise or lower the signal
# Outline: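 Transient MRTU transfection of HepG2 (FuGene 6). Dose 24 h. TriZol RNA, oligo(dT) RT, PCR, 6-FAM primer extension, HpaI cut, CE. Bidirectional fit, DMSO = baseline.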
# [3] = biological target: Nuclear receptor subfamily 1 group I member 3 (Homo sapiens) (UniProt Q14994); experiment: ATG_CAR_TRANS: Attagene TRANS-FACTORIAL HepG2 Assay for human Constitutive Androstane Receptor (CAR) (AID 2282969); details: HepG2 Attagene TRANS-FACTORIAL CAR reporter;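 further: activators raise reporter mRNA above DMSO so AC50 marks induction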
# Outline: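 HepG2 cells transiently transfected with GAL4-UAS reporter units; TRANS format reads activity of exogenous chimeric NR-Gal4 protein. After 24 h dosing, reporter mRNA quantified by RT-PCR, 6-FAM labelling and capillary electrophoresis; gain of signal fitted against DMSO.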
# [4] = biological target: Estrogen receptor (Homo sapiens) (UniProt P03372); experiment: ATG_ERa_TRANS: Attagene TRANS-FACTORIAL HepG2 Assay for human Estrogen Receptor alpha (ERa) (AID 2282970); details: HepG2 Attagene TRANS ERa GAL4 reporter, mRNA
# Outline: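 HepG2 cells transiently transfected with multiplexed GAL4-UAS reporter units read out chimeric NR-Gal4 activity. After 24 h compound exposure, reporter mRNA was quantified by RT-PCR, 6-FAM labeling, HpaI digestion and capillary electrophoresis, relative to DMSO.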
# [5] = biological target: X-box-binding protein 1 (Homo sapiens) (UniProt P17861); experiment: ATG_Xbp1_CIS: Attagene CIS-FACTORIAL HepG2 Assay for human X-box Binding Protein 1 (XBP1) (AID 2282972; active means hit-call score of the fitted dose curve at least 0.9, where 1 is the maximum; inactive means score below 0.9); details: HepG2 XBP1 cis-element reporter, Attagene multiplex; actives raise or lower the signal
# Outline: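 HepG2 cells transiently transfected with cis-regulated multiple reporter transcription units; endogenous transcription factor activity measured 24 hours after chemical dosing. Reporter mRNA quantified by RT-PCR, 6-FAM primer extension, HpaI digestion and capillary electrophoresis; bidirectional fitting versus DMSO.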
# [6] = ATG_Hpa5_TRANS: Attagene TRANS-FACTORIAL HepG2 Assay for human GAL4-Hpa5 Hepatocyte Transcription Factor Basal Promoter (AID 2282975); details: HepG2 Attagene GAL4-Hpa5 transcription reporter;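 further: hits are increases in reporter mRNA over DMSO baseline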
# Outline: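 Basal-promoter GAL4 background control within the HepG2 trans-factorial panel of transiently transfected reporter units. Reporter mRNA is measured 24 h after dosing by RT-PCR and capillary electrophoresis, fitted for gain of signal versus DMSO.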
# [7] = biological target: Estrogen-related receptor gamma (Homo sapiens) (UniProt P62508); experiment: ATG_ERRg_TRANS: Attagene TRANS-FACTORIAL HepG2 Assay for human Estrogen-Related Receptor gamma (ERRg) (AID 2282977); details: HepG2 Attagene TRANS reporter, ERRg transactivation;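 further: hits increase reporter signal over DMSO so potencies reflect activators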
# Outline: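 Transient HepG2 transfectants, 24 h compound exposure, GAL4-UAS reporter mRNA by RT-PCR/6-FAM labelling/capillary electrophoresis; positive direction vs DMSO.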
# [8] = biological target: Glucocorticoid receptor (Homo sapiens) (UniProt P04150); experiment: ATG_GR_TRANS: Attagene TRANS-FACTORIAL HepG2 Assay for human Glucocorticoid Receptor (GR) (AID 2282978); details: HepG2 Attagene TRANS GR reporter, mRNA transcription;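 further: activators score as hits since higher reporter transcript over DMSO is fitted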
# Outline: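 Fluorescent capillary-electrophoresis quantitation of reporter mRNA is the readout, taken 24 h after dosing human HepG2 cells carrying transiently transfected GAL4-UAS reporter units activated by chimeric NR-GAL4 fusions; activity scored as induction over DMSO.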
# [9] = biological target: Oxysterols receptor LXR-beta (Homo sapiens) (UniProt P55055); experiment: ATG_LXRb_TRANS: Attagene TRANS-FACTORIAL HepG2 Assay for human Liver X Receptor beta (LXRb) (AID 2282981); details: HepG2 Attagene TRANS GAL4-LXRb reporter, mRNA
# Outline: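 Gain-of-signal mRNA reporter endpoint, DMSO as negative control. Transiently transfected HepG2 cells carrying the NR-Gal4 chimera and GAL4-UAS reporter units were treated 24 h; transcripts quantified by RT-PCR and capillary electrophoresis fluorescence.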
# [10] = ATG_M_06_TRANS: Attagene TRANS-FACTORIAL HepG2 Assay for M06 Transcription Factor (Internal Marker) (AID 2282983); details: HepG2 Attagene TRANS M06 internal marker reporter
# Outline: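 HepG2 cells transiently transfected with GAL4-UAS multiple reporter units, dosed 24 h. Reporter RNA reverse-transcribed, PCR-amplified, 6-FAM-labeled, HpaI-digested and quantified by capillary electrophoresis; this internal-marker signal fitted upward relative to DMSO.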
# [11] = ATG_VDRE_CIS: Attagene CIS-FACTORIAL HepG2 Assay for human Vitamin D Receptor Element (VDRE) (AID 2282968; active means hit-call score of the fitted dose curve at least 0.9, where 1 is the maximum; inactive means score below 0.9); details: HepG2 VDRE cis-reporter transcription, actives raise or lower the signal
# Outline: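 Cell-based multiplexed reporter format in human liver HepG2 cells, 24 h post-dose. Fluorescence from capillary electrophoresis of reporter cDNA gives the signal, with DMSO as negative control and baseline.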
# [12] = ATG_M_19_TRANS: Attagene TRANS-FACTORIAL HepG2 Assay for M19 Transcription Factor (Internal Marker) (AID 2282974); details: HepG2 Attagene TRANS-FACTORIAL M19 internal marker reporter
# Outline: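 Fluorescence of 6-FAM-labelled reporter cDNA fragments, separated by capillary electrophoresis, served as the readout. These derived from HepG2 cells carrying transfected GAL4-UAS reporter units after 24 h dosing, with DMSO as negative control.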
# [13] = biological target: Oxysterols receptor LXR-alpha (Homo sapiens) (UniProt Q13133); experiment: ATG_LXRa_TRANS: Attagene TRANS-FACTORIAL HepG2 Assay for human Liver X Receptor alpha (LXRa) (AID 2282980); details: HepG2 Attagene TRANS reporter, LXRa transactivation
# Outline: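 HepG2 cells transiently transfected with GAL4-UAS reporter units for chimeric NR-Gal4 proteins, exposed to chemicals for 24 h. Reporter mRNA quantified by RT-PCR and capillary electrophoresis; gain of signal fitted relative to DMSO.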
# [14] = ATG_M_32_TRANS: Attagene TRANS-FACTORIAL HepG2 Assay for M32 Transcription Factor (Internal Marker) (AID 2282984); details: HepG2 Attagene TRANS M32 internal marker reporter
# Outline: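 Capillary electrophoresis of 6-FAM-labelled reporter fragments gives the signal; data fitted for gain over DMSO negative control. Source: HepG2 cells bearing transient multiple reporter transcription units, 24 h exposure.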
# [15] = biological target: Steroid hormone receptor ERR1 (Homo sapiens) (UniProt P11474); experiment: ATG_ERRa_TRANS: Attagene TRANS-FACTORIAL HepG2 Assay for human Estrogen-Related Receptor alpha (ERRa) (AID 2282971); details: HepG2 Attagene TRANS reporter, ERRa transactivation
# Outline: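 HepG2 cells transiently transfected with GAL4-UAS reporter units and chimeric NR-Gal4 constructs; after 24 hour compound incubation, reporter mRNA quantified by RT-PCR, fluorescent labelling and capillary electrophoresis, gain of signal versus DMSO.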
# [16] = biological target: Hepatocyte nuclear factor 4-alpha (Homo sapiens) (UniProt P41235); experiment: ATG_HNF4a_TRANS: Attagene TRANS-FACTORIAL HepG2 Assay for human Hepatocyte Nuclear Factor 4 alpha (HNF4a) (AID 2282982); details: HepG2 HNF4a transactivation reporter, mRNA readout
# Outline: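 Gain-of-signal mRNA induction, relative to DMSO vehicle, was read after 24 h compound treatment of HepG2 cells bearing transfected GAL4-UAS reporters. Detection used RT-PCR, 6-FAM primer extension and capillary electrophoresis.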
# [17] = ATG_GAL4_TRANS: Attagene TRANS-FACTORIAL HepG2 Assay for GAL4 (Internal Marker) (AID 2282976); details: HepG2 Attagene TRANS GAL4 internal marker reporter
# Outline: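 Background-control readout: GAL4-UAS reporter transcript in transiently transfected HepG2 cells after 24 h compound exposure. Measured by RT-PCR, 6-FAM primer extension, HpaI digest and capillary electrophoresis; gain-of-signal fit versus DMSO.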
# [18] = biological target: Androgen receptor (Homo sapiens) (UniProt P10275); experiment: ATG_AR_TRANS: Attagene TRANS-FACTORIAL HepG2 Assay for human Androgen Receptor (AR) (AID 2282973); details: HepG2 Attagene TRANS-FACTORIAL AR reporter transcription
# Outline: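 HepG2 cells transiently transfected with AR-Gal4 chimera and GAL4-UAS reporter units; chemical exposure 24 h. Reporter mRNA quantified by RT-PCR with fluorescent labelling and capillary electrophoresis; gain-of-signal fitted against DMSO.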
# [19] = biological target: Bile acid receptor (Homo sapiens) (UniProt Q96RI1); experiment: ATG_FXR_TRANS: Attagene TRANS-FACTORIAL HepG2 Assay for Farnesoid X Receptor (FXR) (AID 2282979); details: HepG2 Attagene TRANS FXR-GAL4 reporter transcription;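 further: hits raise reporter mRNA above DMSO so AC50 marks FXR activation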
# Outline: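 HepG2 cells were transiently transfected with GAL4-UAS reporters driven by chimeric NR-Gal4 proteins and dosed for 24 h. Reporter mRNA was quantified by RT-PCR, fluorescent labelling, HpaI digestion and capillary electrophoresis, with gain of signal scored versus DMSO.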
# Glucocorticoid receptor (Homo sapiens), sequence (P04150 whole entry, looked up, the tested form may be a part): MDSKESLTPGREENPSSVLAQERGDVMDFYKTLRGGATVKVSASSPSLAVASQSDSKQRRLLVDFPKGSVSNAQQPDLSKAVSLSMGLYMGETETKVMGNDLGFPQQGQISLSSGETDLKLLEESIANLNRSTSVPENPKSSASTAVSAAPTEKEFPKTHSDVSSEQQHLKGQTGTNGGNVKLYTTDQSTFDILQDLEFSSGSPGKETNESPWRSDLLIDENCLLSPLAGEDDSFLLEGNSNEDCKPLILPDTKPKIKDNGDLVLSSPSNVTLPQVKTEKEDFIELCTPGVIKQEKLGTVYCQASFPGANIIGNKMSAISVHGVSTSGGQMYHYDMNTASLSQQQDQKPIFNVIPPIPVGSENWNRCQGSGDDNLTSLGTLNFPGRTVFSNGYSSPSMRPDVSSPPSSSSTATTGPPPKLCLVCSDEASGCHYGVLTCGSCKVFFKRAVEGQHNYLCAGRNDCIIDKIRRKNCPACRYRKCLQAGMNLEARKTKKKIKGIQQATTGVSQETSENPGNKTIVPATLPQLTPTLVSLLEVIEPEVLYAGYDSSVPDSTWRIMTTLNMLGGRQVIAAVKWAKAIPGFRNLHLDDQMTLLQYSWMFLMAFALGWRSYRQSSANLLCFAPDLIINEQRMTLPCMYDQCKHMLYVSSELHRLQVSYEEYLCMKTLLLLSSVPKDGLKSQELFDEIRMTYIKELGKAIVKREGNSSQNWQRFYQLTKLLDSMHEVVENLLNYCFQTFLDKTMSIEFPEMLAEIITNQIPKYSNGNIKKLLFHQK
# Steroid hormone receptor ERR1 (Homo sapiens), sequence (P11474 whole entry, looked up, the tested form may be a part): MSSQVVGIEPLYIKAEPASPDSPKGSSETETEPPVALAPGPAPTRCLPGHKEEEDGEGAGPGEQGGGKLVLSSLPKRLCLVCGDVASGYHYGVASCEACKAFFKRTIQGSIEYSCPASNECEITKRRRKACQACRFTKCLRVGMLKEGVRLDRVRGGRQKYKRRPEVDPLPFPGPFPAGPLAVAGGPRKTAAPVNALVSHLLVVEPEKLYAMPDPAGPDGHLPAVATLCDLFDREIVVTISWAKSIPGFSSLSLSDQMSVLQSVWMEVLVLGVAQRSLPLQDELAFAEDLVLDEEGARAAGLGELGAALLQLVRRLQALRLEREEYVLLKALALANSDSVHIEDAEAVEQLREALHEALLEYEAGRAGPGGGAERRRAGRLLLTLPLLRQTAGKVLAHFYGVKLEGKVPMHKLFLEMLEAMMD
# Nuclear receptor subfamily 1 group I member 3 (Homo sapiens), sequence (Q14994 whole entry, looked up, the tested form may be a part): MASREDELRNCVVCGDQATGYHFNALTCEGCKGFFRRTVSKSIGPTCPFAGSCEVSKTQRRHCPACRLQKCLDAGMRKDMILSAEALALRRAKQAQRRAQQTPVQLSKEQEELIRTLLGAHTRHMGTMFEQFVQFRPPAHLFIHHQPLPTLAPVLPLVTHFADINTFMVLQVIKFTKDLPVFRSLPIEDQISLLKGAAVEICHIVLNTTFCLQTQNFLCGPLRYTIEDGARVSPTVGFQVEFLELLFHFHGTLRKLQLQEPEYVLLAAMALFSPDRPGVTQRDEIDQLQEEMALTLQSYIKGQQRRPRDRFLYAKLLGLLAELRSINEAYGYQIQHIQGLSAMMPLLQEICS
# Hepatocyte nuclear factor 4-alpha (Homo sapiens), sequence (P41235 whole entry, looked up, the tested form may be a part): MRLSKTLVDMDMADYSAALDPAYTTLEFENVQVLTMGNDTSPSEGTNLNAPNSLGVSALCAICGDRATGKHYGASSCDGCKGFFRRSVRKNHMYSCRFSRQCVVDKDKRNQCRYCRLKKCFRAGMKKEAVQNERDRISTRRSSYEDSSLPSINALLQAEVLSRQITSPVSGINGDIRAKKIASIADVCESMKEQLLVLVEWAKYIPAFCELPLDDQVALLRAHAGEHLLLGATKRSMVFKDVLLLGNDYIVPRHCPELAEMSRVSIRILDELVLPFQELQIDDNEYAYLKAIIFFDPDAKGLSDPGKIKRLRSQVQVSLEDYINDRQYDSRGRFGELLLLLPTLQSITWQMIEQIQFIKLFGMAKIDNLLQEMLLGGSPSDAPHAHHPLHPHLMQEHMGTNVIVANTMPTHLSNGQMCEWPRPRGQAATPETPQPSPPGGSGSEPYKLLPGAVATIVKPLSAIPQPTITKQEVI
# Estrogen-related receptor gamma (Homo sapiens), sequence (P62508 whole entry, looked up, the tested form may be a part): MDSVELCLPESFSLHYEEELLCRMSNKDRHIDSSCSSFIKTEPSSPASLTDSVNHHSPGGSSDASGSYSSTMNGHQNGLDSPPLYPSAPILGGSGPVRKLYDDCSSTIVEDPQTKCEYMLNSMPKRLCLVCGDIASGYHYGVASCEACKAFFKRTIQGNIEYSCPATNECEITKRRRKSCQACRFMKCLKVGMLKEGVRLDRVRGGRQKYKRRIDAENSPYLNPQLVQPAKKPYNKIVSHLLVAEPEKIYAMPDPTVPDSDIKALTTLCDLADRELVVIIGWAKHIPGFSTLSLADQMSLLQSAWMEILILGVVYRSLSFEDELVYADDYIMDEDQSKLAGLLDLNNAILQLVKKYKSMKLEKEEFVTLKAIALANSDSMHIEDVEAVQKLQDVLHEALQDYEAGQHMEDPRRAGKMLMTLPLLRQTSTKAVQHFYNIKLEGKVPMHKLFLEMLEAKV
# X-box-binding protein 1 (Homo sapiens), sequence (P17861 whole entry, looked up): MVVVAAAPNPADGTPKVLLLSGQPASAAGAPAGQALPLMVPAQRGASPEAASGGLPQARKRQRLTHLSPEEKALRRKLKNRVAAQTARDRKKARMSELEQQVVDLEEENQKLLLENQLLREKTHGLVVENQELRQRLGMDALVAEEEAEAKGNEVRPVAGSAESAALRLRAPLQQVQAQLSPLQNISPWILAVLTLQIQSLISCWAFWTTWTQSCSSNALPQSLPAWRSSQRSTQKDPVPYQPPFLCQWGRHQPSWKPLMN
# Oxysterols receptor LXR-beta (Homo sapiens), sequence (P55055 whole entry, looked up, the tested form may be a part): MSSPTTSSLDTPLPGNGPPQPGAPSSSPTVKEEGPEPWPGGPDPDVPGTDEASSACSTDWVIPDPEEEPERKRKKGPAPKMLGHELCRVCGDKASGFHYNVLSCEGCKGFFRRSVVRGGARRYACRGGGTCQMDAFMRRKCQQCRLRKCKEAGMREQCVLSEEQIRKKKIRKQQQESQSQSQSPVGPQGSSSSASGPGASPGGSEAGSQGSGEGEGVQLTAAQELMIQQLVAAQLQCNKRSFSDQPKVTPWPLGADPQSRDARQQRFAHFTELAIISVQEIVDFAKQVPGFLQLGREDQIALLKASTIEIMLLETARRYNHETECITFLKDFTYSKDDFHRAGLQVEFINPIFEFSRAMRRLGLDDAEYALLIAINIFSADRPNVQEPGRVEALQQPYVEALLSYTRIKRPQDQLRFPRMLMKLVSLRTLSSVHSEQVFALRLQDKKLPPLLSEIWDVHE
# Estrogen receptor (Homo sapiens), sequence (P03372 whole entry, looked up, the tested form may be a part): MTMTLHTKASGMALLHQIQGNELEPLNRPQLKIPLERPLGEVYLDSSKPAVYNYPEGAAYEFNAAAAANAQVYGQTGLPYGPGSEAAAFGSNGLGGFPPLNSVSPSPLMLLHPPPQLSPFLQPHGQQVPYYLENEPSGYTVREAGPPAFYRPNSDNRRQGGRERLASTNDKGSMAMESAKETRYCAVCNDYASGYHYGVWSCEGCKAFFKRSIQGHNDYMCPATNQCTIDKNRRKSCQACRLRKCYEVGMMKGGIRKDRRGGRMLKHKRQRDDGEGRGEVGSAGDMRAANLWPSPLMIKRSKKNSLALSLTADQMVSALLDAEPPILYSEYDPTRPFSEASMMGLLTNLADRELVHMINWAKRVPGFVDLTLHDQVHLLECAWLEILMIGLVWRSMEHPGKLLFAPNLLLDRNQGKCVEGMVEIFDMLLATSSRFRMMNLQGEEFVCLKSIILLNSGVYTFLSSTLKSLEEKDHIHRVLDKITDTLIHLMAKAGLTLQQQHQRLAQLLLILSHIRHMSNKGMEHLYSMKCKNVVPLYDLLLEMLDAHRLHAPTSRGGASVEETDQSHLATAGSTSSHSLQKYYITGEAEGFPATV
# Bile acid receptor (Homo sapiens), sequence (Q96RI1 whole entry, looked up, the tested form may be a part): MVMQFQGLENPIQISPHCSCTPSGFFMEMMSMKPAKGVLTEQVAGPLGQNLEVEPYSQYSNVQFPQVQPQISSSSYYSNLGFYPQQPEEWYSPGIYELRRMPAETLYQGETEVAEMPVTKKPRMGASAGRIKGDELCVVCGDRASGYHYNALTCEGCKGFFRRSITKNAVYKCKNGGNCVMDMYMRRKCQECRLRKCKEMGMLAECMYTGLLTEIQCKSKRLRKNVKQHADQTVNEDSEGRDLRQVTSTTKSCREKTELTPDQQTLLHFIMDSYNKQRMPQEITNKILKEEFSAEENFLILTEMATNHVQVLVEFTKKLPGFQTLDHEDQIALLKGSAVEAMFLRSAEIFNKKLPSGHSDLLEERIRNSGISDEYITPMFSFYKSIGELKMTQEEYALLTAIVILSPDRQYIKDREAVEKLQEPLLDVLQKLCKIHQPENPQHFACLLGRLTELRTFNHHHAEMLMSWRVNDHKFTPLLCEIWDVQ
# Oxysterols receptor LXR-alpha (Homo sapiens), sequence (Q13133 whole entry, looked up, the tested form may be a part): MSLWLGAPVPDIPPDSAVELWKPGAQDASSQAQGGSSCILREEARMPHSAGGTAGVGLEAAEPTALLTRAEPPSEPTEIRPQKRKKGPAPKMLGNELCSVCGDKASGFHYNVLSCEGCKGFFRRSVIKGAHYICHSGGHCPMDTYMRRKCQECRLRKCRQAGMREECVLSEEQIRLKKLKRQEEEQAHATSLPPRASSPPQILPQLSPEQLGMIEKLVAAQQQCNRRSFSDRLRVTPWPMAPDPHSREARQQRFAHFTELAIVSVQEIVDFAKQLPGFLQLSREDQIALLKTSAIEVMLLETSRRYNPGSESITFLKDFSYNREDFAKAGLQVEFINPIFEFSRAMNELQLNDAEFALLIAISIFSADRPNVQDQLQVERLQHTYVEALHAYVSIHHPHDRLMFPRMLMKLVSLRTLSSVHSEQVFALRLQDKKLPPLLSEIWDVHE
structure (smiles),measurement,setting,value
CCOC(=O)C(C)OC(=O)c1cc(Oc2ccc(C(F)(F)F)cc2Cl)ccc1[N+](=O)[O-] (stereo not drawn),outcome,[1],inactive
same,outcome,[2],inactive
same,outcome,[3],inactive
same,AC50,[4],50 µM (active)
same,outcome,[5],inactive
same,outcome,[6],inactive
same,outcome,[7],inactive
same,outcome,[8],inactive
same,outcome,[9],inactive
same,outcome,[10],inactive
Nc1cnn(-c2ccccc2)c(=O)c1Cl,outcome,[1],inactive
same,outcome,[2],inactive
same,outcome,[11],inactive
same,outcome,[3],inactive
same,outcome,[4],inactive
same,outcome,[5],inactive
same,outcome,[12],inactive
same,outcome,[6],inactive
same,outcome,[13],inactive
same,outcome,[9],inactive
same,outcome,[14],inactive
COC(=O)N(C(=O)N1CO[C@@]2(C(=O)OC)Cc3cc(Cl)ccc3C2=N1)c1ccc(OC(F)(F)F)cc1,outcome,[1],inactive
same,outcome,[2],inactive
same,AC50,[11],2.98 µM (active)
same,outcome,[4],inactive
same,outcome,[15],inactive
same,outcome,[5],inactive
same,outcome,[12],inactive
same,outcome,[7],inactive
same,outcome,[8],inactive
same,outcome,[9],inactive
same,outcome,[16],inactive
same,outcome,[14],inactive
CC(C)NC(=O)N1CC(=O)N(c2cc(Cl)cc(Cl)c2)C1=O,outcome,[1],inactive
same,outcome,[2],inactive
same,outcome,[15],inactive
same,outcome,[5],inactive
same,outcome,[12],inactive
same,outcome,[6],inactive
same,outcome,[17],inactive
same,outcome,[7],inactive
same,outcome,[9],inactive
same,outcome,[10],inactive
same,outcome,[14],inactive
Clc1cccc(C(Cl)(Cl)Cl)n1,outcome,[1],inactive
same,outcome,[2],inactive
same,outcome,[4],inactive
same,outcome,[5],inactive
same,outcome,[18],inactive
same,outcome,[12],inactive
same,outcome,[6],inactive
same,outcome,[19],inactive
same,outcome,[9],inactive
same,outcome,[10],inactive
same,outcome,[14],inactive
O=C(O)c1c(Cl)ccc2cc(Cl)cnc12,outcome,[1],inactive
same,outcome,[2],inactive
same,outcome,[11],inactive
same,outcome,[3],inactive
same,outcome,[4],inactive
same,outcome,[5],inactive
same,outcome,[12],inactive
same,outcome,[9],inactive
N#CN=C1SCCN1Cc1ccc(Cl)nc1,outcome,[1],inactive
same,outcome,[2],inactive
same,outcome,[4],inactive
same,outcome,[15],inactive
same,outcome,[5],inactive
same,outcome,[12],inactive
same,outcome,[6],inactive
same,outcome,[7],inactive
same,outcome,[8],inactive
same,outcome,[9],inactive
same,outcome,[16],inactive
same,outcome,[14],inactive
CCN(CC)C(=O)C(C)Oc1cccc2ccccc12 (stereo not drawn),outcome,[1],inactive
same,outcome,[2],inactive
same,outcome,[3],inactive
same,AC50,[4],29.8 µM (active)
same,outcome,[5],inactive
same,outcome,[12],inactive
same,outcome,[6],inactive
same,outcome,[9],inactive
same,outcome,[16],inactive
same,outcome,[10],inactive
same,outcome,[14],inactive
CC(C)(C)C(=O)C(Oc1ccc(Cl)cc1)n1cncn1 (stereo not drawn),outcome,[1],inactive
same,outcome,[2],inactive
same,AC50,[11],34.4 µM (active)
same,outcome,[3],inactive
same,AC50,[4],18.5 µM (active)
same,outcome,[5],inactive
same,outcome,[12],inactive
same,outcome,[6],inactive
same,outcome,[8],inactive
same,outcome,[9],inactive
same,outcome,[16],inactive
same,outcome,[14],inactive
